# Screens: PubChem, several laboratories
# Sampled rows, rich in hits. Any-hit rate of the full collection: about 5%.
# CHT inh: inhibitors of human choline transporter CHT; CHT-expressing cells, membrane potential dye, choline response; active compounds read low; AID 488975, 2010; 310,000 tested, 0.86% active; B-score at 10 µM;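 active = B-score over 3 SD under the library average, and starting fluorescence ratio not unusually high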;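 also: choline stimulus applied at its EC90 after an EC20 pre-addition; B-score computed on integrated fluorescence ratio after choline addition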
# ALR H2O2 inh: inhibitors of human ALR sulfhydryl oxidase, primary screen, biochemical, H2O2 detection, HRP-luminol luminescence, single point; purified ALR, DTT oxidation; inhibition, % (concentration not given with the values); 290,000 tested, 3.8% active; AID 485317, 2010;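 active = mean replicate inhibition above about 79%, with every replicate also reaching it, limit read from the data; inconclusive = only one of the two criteria met; inactive = mean below limit and not every replicate reaching it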
# Target sequence (P55789 whole entry, looked up): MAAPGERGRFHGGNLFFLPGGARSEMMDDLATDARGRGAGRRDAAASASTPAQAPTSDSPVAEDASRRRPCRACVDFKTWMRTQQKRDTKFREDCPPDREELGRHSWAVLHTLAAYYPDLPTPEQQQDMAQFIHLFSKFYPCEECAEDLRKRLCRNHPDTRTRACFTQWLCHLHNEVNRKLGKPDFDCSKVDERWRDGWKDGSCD
# AI-2 QS mod: Vibrio harveyi AI-2 quorum sensing modulators, primary screen, JMH597 strain, luminescence/OD600 ratio; Vibrio harveyi JMH597 AI-2 luminescence/OD600 ratio, 9 h; active compounds read low; strain lacks LuxN and CqsS sensors; 0 = neutral-control median; AID 2094, 2009; activity change, % at 7.5 µM; 300,000 tested, 0.4% active; in the data active = activity change below about -75%, passing the limit was not always enough; inconclusive = no clear call, values can overlap the other calls;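 also: luminescence divided by OD600 gain over 9 h not by final OD600 alone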
# PREPL inhibitor: PREPL enzyme inhibitors, primary screen, biochemical, fluorescence polarization. Prolyl endopeptidase-like (Homo sapiens), Q4J6C6. recombinant PREPL, fluorescence polarization activity-based probe. inhibition, % at 5.96 µM. 320,000 tested, 0.68% active. AID 2751, 2010; in the data active = inhibition above about 43%;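 also: 0% = enzyme with DMSO and 100% = wells lacking enzyme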
# CHT PAM: CHT positive allosteric modulators, primary screen, cell-based, membrane potential dye, choline EC20; High affinity choline transporter 1 (Homo sapiens), Q9GZV3; CHT-expressing cells; active compounds read high; LV-AA mutant CHT in HEK293 cells; B-score at 10 µM; 310,000 tested, 0.49% active;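 active = initial fluorescence not abnormally high and integrated response B-score, plate-corrected, over 3 SD above library mean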
# Numbers without * were called inactive; i = inactive; u = inconclusive; x = no result shown.
SMILES,CHT inh,ALR H2O2 inh,AI-2 QS mod,PREPL inhibitor,CHT PAM
Cc1cc(C(=O)CSc2nc3ccccc3c(=O)[nH]2)c(C)n1C,i,98*,8,9,i
O=C(Nc1cc(S(=O)(=O)N2CCCCC2)ccc1Cl)C1=NN(c2ccccc2)C(=O)CC1,i,-3,25,2,i
CC(=O)Nc1ccc(S[C@@H](CCN2CC[C@H](O)CCC2=O)c2ccccc2)cc1,x,99*,x,10,x
O=C(CSCc1ccccc1)N1CCN(c2ccc(F)cc2)CC1,i,88*,-3,-43,i
CCOC(Cn1cc(C)c(=O)[nH]c1=O)OCC,i,-2,13,-7,i
COc1ccc(NC(=O)CSc2nccn2-c2cccc(OC)c2)cc1,i,98*,25,17,i
CC1CCCN(Cc2nc(Cc3ccccc3Cl)no2)C1 (stereo not given),i,2,7,17,i
COc1cc(C2CC(c3cccnc3)=NN2c2ccc(F)cc2)cc(OC)c1OC (stereo not given),i,31,39,6,i
Cc1ccc(CNC(=O)NC2CCCCC2)cc1,i,-7,-89*,5,i
CCOC(=O)c1[nH]c2ccccc2c1NC(=S)Nc1ccccc1,i,98*,-4,3,i
Cc1cnc(NC(=O)C2CC(=O)N(c3cccc(Cl)c3)C2)s1 (stereo not given),i,-9,13,-2,i
CCN1CCN(CCCNC(=O)CS(=O)(=O)Cc2nc(-c3cccc(OC)c3)oc2C)CC1,i,90*,-5,3,i
CC1CCCCN1CC(=O)Nc1ccc(N2CCCCCC2)cc1 (stereo not given),i,99*,-3,11,i
CCc1cc2c(CN3CCN(C)CC3)cc(=O)oc2cc1O,i,x,12,5,i
CCOc1ccccc1N1CCN(C(=O)c2cccs2)CC1,i,27,-4,9,i
CCn1c(C)nc2cc(C(=O)NNC(=S)Nc3ccc(Cl)cc3)ccc21,i,87*,22,-4,i
Cc1cc(C(=O)NC2Cc3ccccc3C2)c(C)o1,i,8,11,13,i
Clc1ccc(CSc2nnc(-c3c[nH]c4ccccc34)o2)cc1,i,-11,-77*,11,i
COc1ccccc1N1CCN(CCN(C(=O)C2CCCCC2)c2ccccn2)CC1,i,97*,12,1,i
CN=c1scc(-c2cccs2)n1/N=C/c1ccccc1O,i,87*,16,14,i
CC(=O)Nc1cccc(NC(=O)CSc2ncc(-c3ccc(Cl)cc3)n2Cc2ccco2)c1,i,92*,x,-57,i
O=C1CC(NNc2ccccc2)C(=O)N1c1ccccc1 (stereo not given),i,100*,-16,5,i
N#CCSCC(=O)Nc1ccc(Cl)cc1,i,99*,29,-6,i
COc1ccc(C(CCNCc2ccccc2)c2ccc(F)cc2)cc1 (stereo not given),i,-76,16,15,i
CCc1nnc(NC(=O)C2CCCCN2S(=O)(=O)c2ccccc2)s1 (stereo not given),i,2,14,5,i
SMILES,CHT inh,ALR H2O2 inh,AI-2 QS mod,PREPL inhibitor,CHT PAM
COc1ccc(C(=O)N2CCCC(Nc3ccc(F)cc3)C2)c(OC)c1 (stereo not given),i,98*,25,2,i
Cn1c(N)c(-c2nc3cccnc3n2C)sc1=S,i,92*,25,4,i
CC(NC(=O)CSC(=S)N1CCCC1)c1ccc(S(N)(=O)=O)cc1 (stereo not given),i,14,25,14,i
CC(C)(C)C(=O)Nc1ccc(S(=O)(=O)N2CCC(c3nc4ccccc4[nH]3)CC2)cc1,i,-2,14,6,i
CC(=O)NCCc1c(C)n(Cc2ccccc2)c2ccccc12,i,99*,x,14,i
Cn1c(=O)[nH]c(=O)c2c1nc(N1CCCC1)n2CC(O)COc1ccccc1 (stereo not given),i,95*,14,7,i
CCNC(=O)c1ccc(CSc2nc3ccccc3s2)cc1,i,99*,29,-20,i
COc1ccc([N+](=O)[O-])cc1NCC(=O)Nc1cc(S(=O)(=O)N2CCCCC2)ccc1C,x,x,x,1,x
O=C(Cn1cc(C(F)(F)F)cc(Cl)c1=O)NCc1ccccc1,i,-13,16,-7,i
NS(=O)(=O)c1ccc(CNC(=O)c2ccc(NS(=O)(=O)c3cccs3)cc2)cc1,x,4,x,17,x
C[C@@H](C(=O)Nc1ccc(SC(F)F)cc1)N1C(=O)C2CCCCC2C1=O (stereo not given in full),x,90*,x,-6,x
O=S(=O)(c1ccc2ccccc2c1)N1CCOCC1,i,x,14,5,i
Cc1[nH]c2ccccc2c1/C=N\NC(=O)CNc1ccc2c(c1)OCO2,i,5,3,29,i
O=C(Nc1ccc(-c2n[nH]c(=S)o2)cc1)c1ccccc1Br,i,86*,26,0,i
O=C(O)c1ccccc1NC(=O)c1cc(-c2ccccc2)nc2ccccc12,i,98*,40,-4,i
COc1cccc(C(=O)N2CCN=C2SCc2cccnc2)c1OC,i,100*,16,-1,i
CC(=O)Oc1cc(O)c2c(c1)OC(c1ccc(OC(C)=O)c(OC(C)=O)c1)C(OC(C)=O)C2=O (stereo not given),i,89*,2,15,i
CCN(CC)c1ccc(NS(=O)(=O)c2ccc(-c3ccc(=O)[nH]n3)o2)c(C)c1,i,100*,7,10,i
Oc1cccc2ccc(Nc3ccccn3)nc12,i,u,-86*,-5,i
Nc1nonc1N/N=C\c1ccccc1,i,x,14,-28,i
CCc1ccc(-c2nc(CSCC(=O)N3CCN(c4ccccn4)CC3)c(C)o2)cc1,i,85*,17,7,i
CCCC(=O)N1CCN(c2ccc([N+](=O)[O-])c(NC(C)c3ccccc3)c2)CC1 (stereo not given),i,-21,22,4,i
O=C(Cc1c(O)c2ccccc2oc1=O)c1ccc(C(F)(F)F)cc1,i,-6,-2,9,i
S=c1[nH]nc(-c2ccco2)n1C1CCCCC1,i,95*,16,1,i
O=C(CCC(=O)N1CCSc2ccccc21)NCc1ccccc1,i,1,-5,2,i
N#Cc1c(NC(=O)c2cccc(S(=O)(=O)Nc3ccc(C(=O)O)cc3)c2)sc2c1CCCC2,i,89*,30,7,i
Cc1cc(C(=O)COc2ccccc2C(N)=O)c(C)n1C,i,x,-3,-2,i
